Assay [1] deals with PRMT1 (protein arginine N-methyltransferase 1). Briefly: PRMT1 binders on small-molecule microarrays, primary screen, biochemical, small-molecule microarray, 635 nm fluorescence (AID 1088).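 Note: binding of Prmt1 protein to compounds spotted on small-molecule microarray slides.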 As to conditions: small-molecule microarray binding, higher = more signal.
Assay [2] can be described thus: yeast growth modulation, basal conditions, primary screen, YJM789 clinical isolate, OD600, 24 h (AID 1089).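 Note: growth of clinical yeast isolate S. cerevisiae YJM 789 seeded 1000 cells per well; test concentration not given here.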 As to conditions: S. cerevisiae YJM789 growth, higher = more signal, called active from +8 up or from −8 down.
Assay [3] in a line: fission yeast growth modulation, primary screen, strain 972, OD600, 24 h, no modulator (AID 1090).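 Note: basal condition with compound alone and no growth modifier present; test concentration not given here.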 As to conditions: S. pombe 972 growth, higher = more signal, called active from +8 up or from −8 down.
Assay [4] in a line: S. cerevisiae growth modulation with rapamycin, primary screen, strain BY4716, OD600, 96 h (AID 1091). Note: test concentration not given here. As to conditions: higher = more signal, called active from +8 up or from −8 down.
In assay [5] the target is Torsin-1A-interacting protein 2 (Homo sapiens) (UniProt Q8NFQ8). Briefly: LULL1 binders on small-molecule microarray, primary screen, cell lysate, human LULL1 lysate, 635/667 nm fluorescence (AID 1092).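 Note: probe is lysate of COS7 cells overexpressing human LULL1; score merges per-feature 667 nm fluorescence with signal-to-noise.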 As to conditions: hLULL1 lysate binding, 635 nm fluorescence, higher = more signal.
Torsin-1A-interacting protein 2 (Homo sapiens), sequence (Q8NFQ8 whole entry, looked up): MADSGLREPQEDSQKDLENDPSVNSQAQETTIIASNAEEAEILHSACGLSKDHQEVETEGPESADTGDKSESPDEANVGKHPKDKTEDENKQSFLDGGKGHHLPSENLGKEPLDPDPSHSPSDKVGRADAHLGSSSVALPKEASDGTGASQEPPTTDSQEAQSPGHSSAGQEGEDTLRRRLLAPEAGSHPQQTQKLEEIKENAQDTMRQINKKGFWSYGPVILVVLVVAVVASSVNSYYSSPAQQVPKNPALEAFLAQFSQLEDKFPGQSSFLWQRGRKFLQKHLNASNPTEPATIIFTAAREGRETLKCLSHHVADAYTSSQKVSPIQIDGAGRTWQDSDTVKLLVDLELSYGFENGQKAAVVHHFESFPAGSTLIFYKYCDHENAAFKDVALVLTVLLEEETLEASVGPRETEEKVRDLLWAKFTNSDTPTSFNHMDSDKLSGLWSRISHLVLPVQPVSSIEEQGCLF
Assay [6] is described as follows: E. coli growth modulation, two-sided OD650, primary screen, E. coli filamentation project, strain DRC41, 24 h (AID 1093).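 Note: MC1000 strain lacking acrAB efflux and sulA so SOS filamentation is blocked; test concentration not given here.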 As to conditions: OD650, 24 h, higher = more signal, called active from +8 up or from −8 down.
Assay [7] is described as follows: small-molecule microarray binders of probe aLefty2, primary screen, biochemical, biotinylated probe, 635/667 nm fluorescence (AID 1094).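 Note: score merges spot fluorescence near 667 nm with spot signal-to-noise ratio.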 As to conditions: higher = more signal.
Assay [8] deals with Noggin (protein binding on small-molecule microarray). Nature of the assay: Noggin binders on small-molecule microarray, primary screen, biochemical, 635/667 nm fluorescence (AID 1095).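 Note: score merges 667 nm feature fluorescence with signal to noise over triplicate slides.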 As to conditions: 635 nm fluorescence, higher = more signal.
Assay [9] addresses Neurogenic locus notch homolog protein 3 (Homo sapiens) (UniProt Q9UM47). Nature of the assay: NOTCH3 binders on small-molecule microarray, primary screen, biochemical, 635/667 nm fluorescence (AID 1096). As to conditions: NOTCH3 binding, 635 nm fluorescence, higher = more signal.
Assay [10] in a line: small-molecule microarray binders of probe aEGFR, primary screen, biochemical, biotinylated probe, 635/667 nm fluorescence (AID 1097).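 Note: probe is a biotinylated anti-EGFR antibody binding compounds printed on slides; score combines fluorescence near 667 nm and signal to noise of each spot.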 As to conditions: higher = more signal.
Assay [11] deals with Plasmodium falciparum Sir2 (PF13_0152, Sir2A). Nature of the assay: pfSir2 binders on small-molecule microarrays, primary screen, biochemical, small-molecule microarray, 635 nm fluorescence (AID 1098).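 Note: score merges spot fluorescence intensity with its signal-to-noise ratio.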 As to conditions: small-molecule microarray binding, fluorescence 635 nm; higher = more signal.
Assay [12] in a line: small-molecule microarray binders of probe aDKK1, primary screen, biochemical, biotinylated probe, 635/667 nm fluorescence (AID 1099).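 Note: score merges 667nm spot fluorescence with signal to noise across triplicate slides; reference of the scale not given here.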 As to conditions: higher = more signal.
Assay [13] in a line: small-molecule microarray binders of probe aCHRDL2, primary screen, biochemical, biotinylated probe, 635/667 nm fluorescence (AID 1100). As to conditions: higher = more signal.
Assay [14] in a line: splicing luciferase reporter signal modulators, primary screen, spliceosome inhibition project, cell-based, HEK293, splice +/- reporter (AID 1101).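 Note: HEK293 cells carrying a splicing-competent luciferase reporter gene; test concentration not given here.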 As to conditions: luminescence, 24 h, higher = more signal, called active from +8 up or from −8 down. (In general: A reporter such as luciferase makes a cellular process visible.)
Assay [15] deals with Fibroblast growth factor 10 (Homo sapiens) (UniProt O15520). Briefly: FGF10 binders on small-molecule microarrays, primary screen, biochemical, small-molecule microarray, 635 nm fluorescence (AID 1102). As to conditions: FGF10 binding, fluorescence 635 nm, higher = more signal.
Fibroblast growth factor 10 (Homo sapiens), sequence (O15520 whole entry, looked up): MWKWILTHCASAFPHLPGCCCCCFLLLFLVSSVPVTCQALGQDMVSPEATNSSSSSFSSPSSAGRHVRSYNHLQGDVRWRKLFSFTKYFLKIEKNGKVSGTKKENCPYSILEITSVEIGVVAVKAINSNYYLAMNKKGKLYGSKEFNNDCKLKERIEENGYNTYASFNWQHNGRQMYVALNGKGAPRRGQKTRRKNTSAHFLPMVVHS
Assay [16] concerns glycogen synthase kinase-3 (GSK3A per assay name; protocol says GSK3B). Nature of the assay: GSK3 binders on small-molecule microarrays, primary screen, biochemical, small-molecule microarray, 635 nm fluorescence, GSK3A (AID 1103). Note: the record names both GSK3A and GSK3B. As to conditions: small-molecule microarray binding, fluorescence 635 nm; higher = more signal.
In assay [17] the target is Epidermal growth factor receptor (Homo sapiens) (UniProt P00533). Briefly: EGFR binders on small-molecule microarrays, primary screen, biochemical, small-molecule microarray, 635 nm fluorescence (AID 1104).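 Note: score merges 667 nm emission intensity with spot signal to noise over triplicate slides.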 As to conditions: EGFR binding, higher = more signal.
Epidermal growth factor receptor (Homo sapiens), sequence (P00533 whole entry, looked up): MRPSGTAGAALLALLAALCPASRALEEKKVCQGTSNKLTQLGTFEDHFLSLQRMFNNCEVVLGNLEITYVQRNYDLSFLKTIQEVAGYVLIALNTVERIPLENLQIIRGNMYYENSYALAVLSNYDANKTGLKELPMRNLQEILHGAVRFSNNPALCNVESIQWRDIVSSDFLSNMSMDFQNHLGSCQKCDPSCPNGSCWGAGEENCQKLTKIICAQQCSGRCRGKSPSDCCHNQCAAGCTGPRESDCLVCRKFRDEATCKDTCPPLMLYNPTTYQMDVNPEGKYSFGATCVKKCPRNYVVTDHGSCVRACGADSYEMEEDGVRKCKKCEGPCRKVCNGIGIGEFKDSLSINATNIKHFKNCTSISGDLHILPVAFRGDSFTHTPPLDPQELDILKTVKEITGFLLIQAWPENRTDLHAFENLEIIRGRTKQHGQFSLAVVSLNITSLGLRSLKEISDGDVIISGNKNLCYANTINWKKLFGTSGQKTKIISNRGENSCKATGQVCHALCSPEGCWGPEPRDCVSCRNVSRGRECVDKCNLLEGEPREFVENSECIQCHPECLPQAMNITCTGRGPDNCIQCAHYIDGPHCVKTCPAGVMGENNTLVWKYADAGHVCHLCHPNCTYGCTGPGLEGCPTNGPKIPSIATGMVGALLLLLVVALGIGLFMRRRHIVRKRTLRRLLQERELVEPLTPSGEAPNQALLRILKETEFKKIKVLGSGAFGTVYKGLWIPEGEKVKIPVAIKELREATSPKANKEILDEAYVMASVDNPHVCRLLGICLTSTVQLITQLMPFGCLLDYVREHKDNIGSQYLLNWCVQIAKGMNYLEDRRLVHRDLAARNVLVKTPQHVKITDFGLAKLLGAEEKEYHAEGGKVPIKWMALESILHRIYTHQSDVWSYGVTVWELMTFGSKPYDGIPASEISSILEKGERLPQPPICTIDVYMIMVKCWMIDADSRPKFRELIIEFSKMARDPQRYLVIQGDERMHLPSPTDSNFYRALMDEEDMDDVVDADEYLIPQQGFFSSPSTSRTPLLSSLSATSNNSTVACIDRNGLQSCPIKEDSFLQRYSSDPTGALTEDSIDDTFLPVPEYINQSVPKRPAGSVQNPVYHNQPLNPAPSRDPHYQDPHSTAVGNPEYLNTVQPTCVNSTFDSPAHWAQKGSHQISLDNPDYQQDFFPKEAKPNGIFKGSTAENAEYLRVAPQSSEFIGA
In assay [18] the target is Follistatin-related protein 3 (Homo sapiens) (UniProt O95633). Briefly: FSTL3 binders on small-molecule microarrays, primary screen, biochemical, small-molecule microarray, 635 nm fluorescence (AID 1105).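 Note: score merges emission near 667 nm and signal to noise per printed spot across three slides.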 As to conditions: FSTL3 binding, higher = more signal.
Follistatin-related protein 3 (Homo sapiens), sequence (O95633 whole entry, looked up): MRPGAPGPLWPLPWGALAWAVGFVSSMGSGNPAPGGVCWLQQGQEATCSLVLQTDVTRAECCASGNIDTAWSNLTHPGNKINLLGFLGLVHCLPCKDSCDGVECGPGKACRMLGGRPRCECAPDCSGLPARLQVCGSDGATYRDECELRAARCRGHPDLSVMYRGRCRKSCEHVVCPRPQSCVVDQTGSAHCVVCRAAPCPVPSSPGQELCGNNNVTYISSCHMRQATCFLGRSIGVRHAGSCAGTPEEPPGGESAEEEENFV
In assay [19] the target is Dickkopf-related protein 1 (Homo sapiens) (UniProt O94907). Briefly: DKK1 binders on small-molecule microarrays, primary screen, biochemical, small-molecule microarray, 635 nm fluorescence scan (AID 1106).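 Note: score merges emission near 667 nm with signal to noise over three replicate slides.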 As to conditions: DKK1 binding, higher = more signal.
Dickkopf-related protein 1 (Homo sapiens), sequence (O94907 whole entry, looked up): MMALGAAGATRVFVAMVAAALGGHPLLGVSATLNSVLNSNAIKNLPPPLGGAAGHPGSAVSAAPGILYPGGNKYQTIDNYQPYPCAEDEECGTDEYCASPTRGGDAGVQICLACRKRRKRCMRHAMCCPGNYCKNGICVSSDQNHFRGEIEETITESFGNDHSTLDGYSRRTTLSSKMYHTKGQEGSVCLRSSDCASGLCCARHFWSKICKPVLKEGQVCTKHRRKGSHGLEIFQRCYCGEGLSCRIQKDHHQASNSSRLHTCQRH
Assay [20] deals with Inhibin beta A chain (activin A). Nature of the assay: INHBA (activin A) binders on microarrays, primary screen, biochemical, small-molecule microarray, 635 nm fluorescence scan (AID 1107).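 Note: mouse activin A protein probed at 4.33 µg/mL on printed slides; score merges bound-protein fluorescence near 667 nm with spot signal-to-noise.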 As to conditions: small-molecule microarray binding, higher = more signal.

Calls of active or inactive are those of the source.

Neurogenic locus notch homolog protein 3 (Homo sapiens), sequence (Q9UM47 whole entry, looked up): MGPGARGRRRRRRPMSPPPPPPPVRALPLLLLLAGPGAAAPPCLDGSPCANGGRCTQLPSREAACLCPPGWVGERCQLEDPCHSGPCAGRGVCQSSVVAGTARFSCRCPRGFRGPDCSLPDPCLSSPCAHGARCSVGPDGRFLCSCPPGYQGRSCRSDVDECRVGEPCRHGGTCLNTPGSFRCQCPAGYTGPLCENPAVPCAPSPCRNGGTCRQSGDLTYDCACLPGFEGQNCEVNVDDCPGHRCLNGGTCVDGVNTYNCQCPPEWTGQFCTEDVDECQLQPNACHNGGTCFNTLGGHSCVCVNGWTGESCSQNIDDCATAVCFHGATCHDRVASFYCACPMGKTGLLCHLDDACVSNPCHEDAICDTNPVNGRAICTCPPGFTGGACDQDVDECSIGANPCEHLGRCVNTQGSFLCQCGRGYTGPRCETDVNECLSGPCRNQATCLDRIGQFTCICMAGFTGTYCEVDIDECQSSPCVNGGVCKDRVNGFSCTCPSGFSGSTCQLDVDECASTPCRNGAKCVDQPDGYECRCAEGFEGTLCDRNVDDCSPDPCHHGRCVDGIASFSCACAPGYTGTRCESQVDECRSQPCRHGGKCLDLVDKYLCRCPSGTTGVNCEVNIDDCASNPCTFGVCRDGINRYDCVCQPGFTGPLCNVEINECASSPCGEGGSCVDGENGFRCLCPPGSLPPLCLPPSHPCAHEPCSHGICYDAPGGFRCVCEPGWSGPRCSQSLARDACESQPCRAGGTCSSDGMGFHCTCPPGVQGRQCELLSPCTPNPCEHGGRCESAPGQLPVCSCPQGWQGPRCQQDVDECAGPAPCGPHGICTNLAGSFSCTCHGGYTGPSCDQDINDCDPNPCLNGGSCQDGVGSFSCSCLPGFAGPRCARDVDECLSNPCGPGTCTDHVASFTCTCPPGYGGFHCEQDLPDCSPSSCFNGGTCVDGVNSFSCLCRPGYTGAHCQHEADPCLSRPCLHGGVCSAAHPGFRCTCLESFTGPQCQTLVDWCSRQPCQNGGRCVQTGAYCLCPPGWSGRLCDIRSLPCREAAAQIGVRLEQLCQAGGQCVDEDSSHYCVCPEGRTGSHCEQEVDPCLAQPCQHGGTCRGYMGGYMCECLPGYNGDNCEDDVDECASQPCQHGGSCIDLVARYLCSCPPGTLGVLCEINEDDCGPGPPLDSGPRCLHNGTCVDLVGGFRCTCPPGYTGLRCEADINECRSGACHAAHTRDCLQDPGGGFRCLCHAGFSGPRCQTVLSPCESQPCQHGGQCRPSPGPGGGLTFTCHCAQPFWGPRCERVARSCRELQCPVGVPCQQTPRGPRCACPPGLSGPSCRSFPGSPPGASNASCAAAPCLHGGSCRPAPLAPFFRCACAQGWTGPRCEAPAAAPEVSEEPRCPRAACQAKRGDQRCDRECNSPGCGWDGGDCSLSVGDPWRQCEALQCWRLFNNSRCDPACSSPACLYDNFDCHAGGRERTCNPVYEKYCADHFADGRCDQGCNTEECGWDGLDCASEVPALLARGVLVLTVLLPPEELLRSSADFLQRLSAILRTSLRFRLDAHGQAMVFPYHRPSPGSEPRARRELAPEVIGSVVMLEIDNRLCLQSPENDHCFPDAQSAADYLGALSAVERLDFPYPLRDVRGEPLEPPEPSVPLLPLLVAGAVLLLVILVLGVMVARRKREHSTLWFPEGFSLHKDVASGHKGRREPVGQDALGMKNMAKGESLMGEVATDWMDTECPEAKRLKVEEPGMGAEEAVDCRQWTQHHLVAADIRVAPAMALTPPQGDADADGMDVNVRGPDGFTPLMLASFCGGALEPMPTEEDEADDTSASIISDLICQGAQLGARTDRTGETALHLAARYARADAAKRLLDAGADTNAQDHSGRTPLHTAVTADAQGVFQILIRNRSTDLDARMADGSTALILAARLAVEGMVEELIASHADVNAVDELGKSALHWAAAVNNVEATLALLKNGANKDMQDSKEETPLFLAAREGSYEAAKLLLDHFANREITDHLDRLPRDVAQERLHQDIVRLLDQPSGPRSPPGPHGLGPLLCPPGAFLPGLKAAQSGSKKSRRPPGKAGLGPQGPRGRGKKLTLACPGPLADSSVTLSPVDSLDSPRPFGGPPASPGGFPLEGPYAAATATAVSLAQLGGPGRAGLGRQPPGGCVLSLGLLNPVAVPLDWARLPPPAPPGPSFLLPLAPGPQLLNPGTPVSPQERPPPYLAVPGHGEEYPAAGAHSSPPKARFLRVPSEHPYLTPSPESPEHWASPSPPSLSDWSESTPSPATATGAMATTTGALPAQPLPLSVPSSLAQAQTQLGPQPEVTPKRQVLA

For the compound `COCCCNC(=O)[C@@]1(CCS(=O)(=O)c2ccccc2)N=C(c2ccc(OCCCO)cc2)O[C@H]1c1ccccc1`, the composite z-score in [1] is 1.38; in [5] it was 3.43; in assay [7], 0.888; in assay [8], 0.0483; in assay [9], -0.0936; in [10], 0.592. Moreover, the composite z-score in assay [11] is 1.69; in [12], 1.45; in assay [13] it was 1.16; in assay [15] it was 1.12; in assay [16] it was 1.29; in [17], -0.11. Further, the values for the composite z-score in assay [18], in assay [19] and in assay [20] were -0.21, 0.026 and 0.0123, respectively. In addition, the z-score in assay [2] was -0.67 (inactive); in [3], -0.692 (inactive); in assay [4] it was -0.757 (inactive); in assay [6], 2.54 (inactive); in [14], 0.409 (inactive).

`COc1ccc([Si](C)(C)[C@H]2[C@H](CCO)O[C@@]3(C(=O)N(Cc4cccc(NC(=O)[C@H](C)O)c4)c4ccccc43)[C@@H]2C)cc1`: the composite z-score is 1.54 in [1]; 2.47 in [5]; -0.0664 in [7]; 1.24 in assay [8]; 1.09 in [9]; -0.013 in [10]. Further, the composite z-score was 1.01 in [11]; -0.146 in assay [12]; -0.026 in [13]; 1.01 in assay [15]; 0.738 in [16]; 0.382 in assay [17]. Moreover, the results for the composite z-score in [18], in [19] and in assay [20] were 0.901, 0.507 and 0.106, respectively. In addition, the z-score in [2] is 1.62 (inactive); in assay [3], 0.562 (inactive); in assay [4], 7.56 (inactive); in assay [6], 1.24 (inactive); in assay [14] it was -2.55 (inactive).

For `C[C@@H]1CC[C@H]2C(=O)O[C@H](COc3ccc(C(C)(C)C)cc3)CN2[C@H]1c1ccc(Br)cc1`, the composite z-score was -0.59 in assay [1]; -0.121 in [5]; -0.291 in [7]; -0.273 in [8]; -0.428 in assay [9]; -0.122 in assay [10]. The composite z-score was 0.751 in assay [11]; -0.136 in assay [12]; -0.299 in assay [13]; -0.0611 in assay [15]; -0.533 in [16]; -0.287 in assay [17]. In addition, the results for the composite z-score in [18], in assay [19] and in assay [20] were -0.175, 0.0539 and 0.352, respectively. Besides, the z-score in assay [2] is 1.55 (inactive); in assay [3], 0.406 (inactive); in assay [4] it was 1.4 (inactive); in [6], -0.756 (inactive); in assay [14] it was 0.148 (inactive).

As to `CC(=O)OC[C@H]1O[C@H](CC=NOC[C@@H](C)[C@H](OCc2ccccc2)C(C)C)C=C[C@@H]1OC(C)=O`, the composite z-score is 0.7 in assay [1]; -0.299 in assay [5]; -0.0345 in assay [7]; 0.259 in assay [8]; -0.14 in assay [9]; -0.0873 in assay [10]. Also, the composite z-score in assay [11] is -0.15; in assay [12], -0.262; in [13] it was -0.478; in assay [15], -0.17; in assay [16], 0.1; in [17], 0.0284. The composite z-score in assay [18] was 0.523; in [19], 0.169; in assay [20], -0.0543. Moreover, the z-score was -0.523 (inactive) in [2]; -0.0269 (inactive) in assay [3]; -1 (inactive) in assay [4]; -0.186 (inactive) in assay [6]; 0.955 (inactive) in [14].

For the compound `COc1ccc(-c2ccc3c(n2)CCCN3CC(O)CN2CCCc3nc(C)c(C)cc32)cc1` (stereo not given), the composite z-score in [1] worked out at 1.43; in assay [5] it was 1.13; in assay [7] it was 0.429; in assay [8], 0.824; in assay [9] it was 1.1; in [10], 0.243. The composite z-score is 0.879 in [11]; 0.323 in [12]; 0.386 in assay [13]; 0.817 in [15]; 0.871 in [16]; 0.691 in assay [17]. Besides, the composite z-score in assay [18] is 0.995; in [19], 1.39; in [20], 1.6. Further, the z-score in [2] is 0.0222 (inactive); in assay [3], -0.411 (inactive); in assay [4] it was -1.43 (inactive); in assay [6] it was 0.682 (inactive); in assay [14], -0.155 (inactive).
